Measurements reported in PubChem BioAssay AID463173 (ICCB-Longwood Screening Facility, Harvard Medical School, 2010).
Among all 52,000 compounds or so, about 4,300 (8.3%) were called active. Cut-off read from the data, not from the text of the source: active = survival mostly below about 52% (no sharp cut-off); inactive = mostly above about 56%. What follows is part of a selection rich in actives, with near analogues and random picks from the rest.

Each compound was assayed on DeltatarO mutant (assay: growth inhibition of S. aureus wild type versus tarO mutant, primary screen, teichoic acid synthesis inhibitors, RN4220, OD600 (AID 463173)). Conditions: OD600, 18 h, hits give low values, screened at 18.75 µg/mL (by protocol).

Question: Which survival does the source give for CN(CCCNC(=O)Cn1ncc2c([nH]c3ccccc32)c1=O)Cc1ccccc1 here?
Answer: 100% (inactive)

Question: Which survival does the source give for Cc1cccc(Nc2c(-c3cccs3)nc3nc(C)cc(C)n23)c1 here?
Answer: 151% (inactive)

Question: COc1cccc(N2CCN(C(=O)CCCn3c(=O)[nH]c4ccc(Br)cc4c3=O)CC2)c1 was tested. Which survival did it give?
Answer: 53% (inactive)

Question: Which survival does the source give for COc1ccc2c(CNCCc3ccco3)c(C(=O)O)n(Cc3ccccc3)c2c1 here?
Answer: 101% (inactive)

Question: With O=c1[nH]c2ccc(S(=O)(=O)Nc3cc(Cl)ccc3O)cc2o1 as the compound, how does the survival read?
Answer: 86% (inactive)

Question: Cc1ccc(-c2cc(C(F)(F)F)n3nc(C(=O)Nc4ccc(Cl)cc4Cl)cc3n2)cc1 was tested. Which survival did it give?
Answer: 81% (inactive)

Question: COc1cccc(CNC(=O)c2cc(S(=O)(=O)N3CCCCC3)c[nH]2)c1 was tested. Which survival did it give?
Answer: 64% (inactive)

Question: With COc1ccc(CCNC(=O)CCn2c(=O)c3ccccc3n(Cc3ccc(Cl)cc3)c2=O)cc1OC as the compound, how does the survival read?
Answer: 119% (inactive)

Question: Which survival does the source give for COc1ccc(-c2ccc(CCC(=O)O)n2-c2cc(Cl)ccc2O)cc1 here?
Answer: 52% (inactive)

Question: With COc1ccc(-c2cc(C)no2)cc1S(=O)(=O)N1CCN(c2ccc(C(C)=O)cc2)CC1 as the compound, how does the survival read?
Answer: 91% (inactive)

Question: How did the survival turn out when COc1c(C)cc(S(=O)(=O)NCCc2c(C)[nH]c3ccccc23)c(C)c1C was run?
Answer: 59% (active)

Question: COc1ccc(NS(=O)(=O)c2ccc3c(c2)CCN3C(=O)C2CC2)cc1OC was tested. Which survival did it give?
Answer: 86% (inactive)

Question: For CCc1ccc(N(CC)C(=O)Cn2c(=O)oc3ccccc32)cc1, which survival is on record?
Answer: 70% (inactive)

Question: Which survival does the source give for Nc1nonc1-c1nc2ccccc2n1Cc1c(Cl)cccc1Cl here?
Answer: 50% (inactive)

Question: How did the survival turn out when CCCCCOC(=O)CSc1ncnc2c1sc1nc(N3CCOCC3)c3c(c12)CCCC3 was run?
Answer: 71% (inactive)

Question: With CCn1c2ccccc2c2cc(CN3CCN(Cc4ccc(OC)c(OC)c4)CC3)ccc21 as the compound, how does the survival read?
Answer: 17% (active)

Question: How did the survival turn out when COc1ccccc1C(=O)Nc1cccc(OCc2cc(=O)n3c(C)csc3n2)c1 was run?
Answer: 44% (active)

Question: Cc1cc(C)cc(-n2c(SCC(=O)Nc3ccccc3)nc3c(oc4ccccc43)c2=O)c1 was tested. Which survival did it give?
Answer: 101% (inactive)

Question: Which survival does the source give for CC(C(=O)NCc1ccccc1)N1Cc2ccccc2C1=O (stereo unspecified) here?
Answer: 95% (inactive)

Question: For CCOc1ccc(NS(=O)(=O)c2ccc(-c3cc(C)no3)s2)cc1, which survival is on record?
Answer: 87% (inactive)

Question: With COc1cccc(OC(=O)CSc2nnc(-c3ccc4c(c3)OCO4)o2)c1 as the compound, how does the survival read?
Answer: 59% (inactive)

Question: For COc1nnc(-c2ccc(N3CCCCC3)c(NC(=O)c3ccc(C)cc3)c2)c2ccccc12, which survival is on record?
Answer: 26% (active)

Question: Which survival does the source give for Cc1ccc(Sc2c(C)nn(C(=O)COc3ccccc3Br)c2C)cc1 here?
Answer: 88% (inactive)

Question: For CSc1ncc(C(=O)Nc2ccccc2C(=O)c2ccccc2)c(C)n1, which survival is on record?
Answer: 64% (inactive)

Question: How did the survival turn out when COc1ccccc1-c1nc2cc(NC(=O)c3ccccc3Cl)ccc2o1 was run?
Answer: 61% (inactive)

Question: Which survival does the source give for O=C1c2[nH]nc(-c3ccccc3O)c2C(c2cccc(Cl)c2)N1Cc1cccnc1 (stereo unspecified) here?
Answer: 65% (inactive)

Question: For CC(=O)Nc1nc(SCc2ccccc2Cl)n[nH]1, which survival is on record?
Answer: 91% (inactive)

Question: Which survival does the source give for Cc1ccc2c(c1)N(C(=O)N1CCC(C(=O)NCc3ccccc3C)CC1)CC(C)O2 (stereo unspecified) here?
Answer: 74% (inactive)

Question: Which survival does the source give for CCOc1ccccc1N(C)C(=O)c1c2c(nc3ccccc13)C(=O)N(C1CCCCC1)C2 here?
Answer: 92% (inactive)

Question: With COc1ccc(C(=O)Nc2ccc3oc(-c4ccc5ccccc5c4)nc3c2)cc1Br as the compound, how does the survival read?
Answer: 63% (inactive)

Question: Which survival does the source give for COCCCNC(=O)c1sc2ncccc2c1-n1cccc1 here?
Answer: 75% (inactive)

Question: Cc1nn(CCCC(=O)NCc2ccc(F)cc2)c(=O)c2c1sc1ccccc12 was tested. Which survival did it give?
Answer: 85% (inactive)

Question: With CCNC(=S)N1CCC(C(=O)c2ccc(Cl)cc2)CC1 as the compound, how does the survival read?
Answer: 84% (inactive)

Question: With CCOc1ccc(CCNCc2c(C(=O)O)n(Cc3ccc(C)cc3)c3cc(OC)ccc23)cc1 as the compound, how does the survival read?
Answer: 58% (inactive)

Question: How did the survival turn out when C#CCOc1ccc(-c2nnc(Nc3ccc(NC(C)=O)cc3)c3ccccc23)cc1 was run?
Answer: 60% (inactive)

Question: For CCN(CC)c1ccc(NC(=O)C2CCN(S(=O)(=O)c3ccc4c(c3)oc(=O)n4C)CC2)c(C)c1, which survival is on record?
Answer: 90% (inactive)

Question: COC(=O)c1c(NC(=O)CCCOc2ccccc2)sc2c1CCC(C)C2 (stereo unspecified) was tested. Which survival did it give?
Answer: 2% (active)

Question: COc1ccc(NC(=O)c2sc3nc[nH]c(=O)c3c2C)cc1Cl was tested. Which survival did it give?
Answer: 99% (inactive)

Question: Which survival does the source give for CCC(Sc1nc2nccnc2c(=O)n1Cc1ccccc1Cl)C(=O)NC1CCCCC1 (stereo unspecified) here?
Answer: 99% (inactive)

Question: How did the survival turn out when COC(=O)C(Cc1c[nH]c2ccccc12)NC(=O)COc1cccc(C)c1 (stereo unspecified) was run?
Answer: 65% (inactive)

Question: How did the survival turn out when COc1ccc(-c2[nH]c3ccccc3c2SCCNC(=O)c2ccc(S(=O)(=O)N(C)C)cc2)cc1 was run?
Answer: 67% (inactive)

Question: For CCOc1ccccc1-c1nc(-c2ccc(-c3ccccc3)nc2OCC)no1, which survival is on record?
Answer: 4% (active)

Question: Which survival does the source give for Cc1c(C(=O)N2CCC(c3nc4ccccc4s3)CC2)oc2cc(Br)ccc12 here?
Answer: 107% (inactive)

Question: Cc1ccc(O)c(NC(=O)CCSc2nc(-c3ccco3)cc(C(F)(F)F)n2)c1 was tested. Which survival did it give?
Answer: 28% (active)

Question: Which survival does the source give for CCc1ccc(NC(=O)c2ccc(Cn3nc(N4CCN(c5ccccc5)CC4)ccc3=O)o2)cc1 here?
Answer: 83% (inactive)

Question: With CC1(C)OC(c2ccccc2)CC1=O (stereo unspecified) as the compound, how does the survival read?
Answer: 110% (inactive)

Question: With Cc1ccc2cc(CN(Cc3cccnc3)C(=O)c3cccnc3)c(=O)[nH]c2c1 as the compound, how does the survival read?
Answer: 106% (inactive)

Question: Cc1ccc2c(=O)cc(C(=O)NCc3ccccc3)oc2c1 was tested. Which survival did it give?
Answer: 39% (active)

Question: With COC(=O)c1c(NC(=O)c2nc(SCc3ccc(F)cc3)ncc2Cl)sc2c1CCCC2 as the compound, how does the survival read?
Answer: 47% (inactive)

Question: With Cc1oc(-c2ccccc2F)nc1CSCC(=O)NCCc1ccccc1 as the compound, how does the survival read?
Answer: 94% (inactive)

Question: For Cc1cc(C)cc(NC(=O)C(=O)NCC(c2cccnc2)N2CCc3ccccc32)c1 (stereo unspecified), which survival is on record?
Answer: 43% (active)

Question: With O=C(CN1C(=O)COc2ccc(S(=O)(=O)N3CCCCCC3)cc21)NCc1ccc(Cl)cc1 as the compound, how does the survival read?
Answer: 113% (inactive)

Question: For Cc1ccc(-c2ccc(=O)n(Cc3ccc(F)cc3)n2)cc1, which survival is on record?
Answer: 50% (inactive)

Question: Which survival does the source give for O=C(CSc1cn(CC(=O)N2CCCC2)c2ccccc12)Nc1ccccc1C(F)(F)F here?
Answer: 66% (inactive)

Question: With CN(Cc1ccccc1)S(=O)(=O)c1ccc(F)c(C(=O)Nc2ccccc2C(F)(F)F)c1 as the compound, how does the survival read?
Answer: -5% (active)

Question: Which survival does the source give for CCNc1nc2c(c(=O)[nH]c(=O)n2C)n1CC(O)COc1ccc(Cl)cc1Cl (stereo unspecified) here?
Answer: 180% (inactive)

Question: How did the survival turn out when Cc1ccc(CNC(=O)c2cc3c(=O)n(Cc4ccco4)ccc3nc2C)cc1 was run?
Answer: 87% (inactive)

Question: For CCCc1nnc(NC(=O)c2nc(S(=O)(=O)Cc3ccc(C)cc3)ncc2Cl)s1, which survival is on record?
Answer: 47% (inactive)

Question: How did the survival turn out when CCOC(=O)c1c(NC(=O)c2ccc(F)cc2)sc2c1CCC(CC)C2 (stereo unspecified) was run?
Answer: 9% (active)

Question: For CCC(=O)N1CCc2cc(S(=O)(=O)Nc3cc(C)ccc3OC)ccc21, which survival is on record?
Answer: 84% (inactive)

Question: For COc1ccc(N(Cc2cccs2)C(=O)COc2cccc(Cl)c2)cc1, which survival is on record?
Answer: 42% (active)

Question: With O=C(Nc1ccc(F)cc1F)c1cc2c(=O)n3ccccc3nc2s1 as the compound, how does the survival read?
Answer: 75% (inactive)

Question: COc1ccc(Nc2ncc(C(=O)Nc3cc(C)ccc3OC)c3ccccc23)cc1 was tested. Which survival did it give?
Answer: 50% (inactive)

Question: For O=C(O)COc1ccccc1C1Nc2ccccc2-c2nnc(SCc3ccc(Cl)cc3)nc2O1 (stereo unspecified), which survival is on record?
Answer: 66% (inactive)

Question: Which survival does the source give for COc1cccc(CNC(=O)Cn2c(=O)ccc3cc(S(=O)(=O)N4CCC(C)CC4)ccc32)c1 here?
Answer: 99% (inactive)

Question: With CCOc1cc(C2C(C(=O)OC)=C(C)NC3=C2C(=O)c2ccccc23)c(Br)cc1OC (stereo unspecified) as the compound, how does the survival read?
Answer: 52% (inactive)

Question: CCCN(CCC)c1cc(C)nc2nc(-c3ccc(Cl)cc3)nn12 was tested. Which survival did it give?
Answer: 52% (inactive)

Question: For CC(C)C1C(=O)Nc2ccc(S(=O)(=O)NCCc3ccc(Cl)cc3)cc21 (stereo unspecified), which survival is on record?
Answer: 77% (inactive)

Question: How did the survival turn out when O=C(Nc1ccc(F)cc1Cl)c1cnc(N2CCOCC2)c2ccccc12 was run?
Answer: 104% (inactive)

Question: Which survival does the source give for O=C(Nc1ccc(S(=O)(=O)Nc2ncccn2)cc1)c1ccccc1Cl here?
Answer: 81% (inactive)

Question: For Cc1cccc(-c2nc(Cn3c(=O)cc(-c4ccccc4)c4c(C)nn(C)c43)c(C)o2)c1, which survival is on record?
Answer: -5% (active)

Question: For CSc1ccc(-c2ccc3c(c2)OCCO3)nn1, which survival is on record?
Answer: 91% (inactive)

Question: With CCn1c(CN2CCCCC2)nc2cc(NC(=O)c3ccc([N+](=O)[O-])cc3)ccc21 as the compound, how does the survival read?
Answer: 90% (inactive)

Question: For CCc1cccc(C)c1NC(=O)Cn1ccn(-c2ccc(F)cc2)c(=O)c1=O, which survival is on record?
Answer: 52% (inactive)

Question: O=C(c1ccc(F)cc1)N1c2nc(-c3ccco3)nn2C2(CCCCC2)[C@@H]2CCCC[C@@H]21 was tested. Which survival did it give?
Answer: 53% (inactive)

Question: For O=C(CCCn1c(=O)c2cccn2c2ccc(F)cc21)NCc1ccc(Cl)cc1, which survival is on record?
Answer: 38% (active)

Question: How did the survival turn out when CC1=C(c2ccc(C)c(C)c2)S(=O)(=O)N=C1N1CCC(C(=O)N2CCCCC2)CC1 was run?
Answer: 109% (inactive)

Question: How did the survival turn out when Cc1nc2c(c(C)nn2-c2ccccc2)c(C)c1CCC(=O)NCc1ccccc1 was run?
Answer: 70% (inactive)

Question: With O=C(/C=C/c1ccco1)Nc1ccc(-c2cc3ccccc3oc2=O)cc1 as the compound, how does the survival read?
Answer: 50% (inactive)

Question: For COc1ccc(NC(=O)c2cc(C3CC3)nc3c2c(C)nn3-c2ccccc2)c(OC)c1, which survival is on record?
Answer: 37% (active)

Question: How did the survival turn out when COc1ccc(Cl)cc1C(=O)NCc1nc(-c2cccc(C)c2)no1 was run?
Answer: 48% (inactive)

Question: How did the survival turn out when O=C(CSc1ncc(CO)n1Cc1ccc(F)cc1)NCc1ccco1 was run?
Answer: 126% (inactive)

Question: How did the survival turn out when COc1ccc2ncc3c(-c4ccccc4)nn(-c4ccc(C)c(C)c4)c3c2c1 was run?
Answer: 18% (active)

Question: Which survival does the source give for COc1ccc(NC(=O)N2CCN3CCCCC3C2)cc1OC (stereo unspecified) here?
Answer: 99% (inactive)

Question: CCOC(=O)c1ccc(Nc2nc3ccccc3nc2NS(=O)(=O)c2ccc(Cl)cc2)cc1 was tested. Which survival did it give?
Answer: 37% (active)

Question: For CCn1c(=O)c2cc(C(=O)N(C)c3cc(C)ccc3C)sc2c2ccccc21, which survival is on record?
Answer: 105% (inactive)

Question: For COc1cc2c(cc1OC)C(c1cccc(Cl)c1)CC(=O)N2 (stereo unspecified), which survival is on record?
Answer: 63% (inactive)

Question: With CN1CCN(C(=O)C2CCN(S(C)(=O)=O)CC2)CC1 as the compound, how does the survival read?
Answer: 83% (inactive)

Question: CC(Sc1nc(-c2ccccc2)cc(C(F)(F)F)n1)C(=O)NN1CCCCC1 (stereo unspecified) was tested. Which survival did it give?
Answer: 72% (inactive)

Question: With Cc1ccc(Cl)cc1N1CCN(C(=O)c2cc(S(=O)(=O)N3CCCC3)c[nH]2)CC1 as the compound, how does the survival read?
Answer: 88% (inactive)

Question: How did the survival turn out when CCOC(=O)c1c(C)oc2ncnc(Nc3cccc(C(F)(F)F)c3)c12 was run?
Answer: 105% (inactive)
